An excerpt weighted towards active compounds, which were near 10% of everything screened.
BAZ2B block – inhibitors of human BAZ2B bromodomain. actives 4.4% (n = 360,000). Q9UIF8. AlphaScreen BAZ2B-H3K14Ac peptide displacement. Potency, µM (doses to about 114 µM), inactives show at the top dose activity change, negative = inhibition, hits mostly inhibitors; also: % is scaled to controls: 0 for no effect and ±100 for the full control effect; nearly all actives have a fitted effect of over 60% in size
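Multi-concentration screen (max 110 uM) measuring displacement of acetylated histone H3 peptide from BAZ2B by AlphaScreen, using 50 nM protein, 50 nM peptide and 10 ug/mL streptavidin donor plus Ni-chelate acceptor beads.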
G9a block – inhibitors of human histone lysine methyltransferase G9a; Potency, µM (highest dose often 102 µM), inactives show at the highest dose activity, negative = inhibition, usual class: inhibitors; actives 8.8% (n = 350,000); G9a H3K9 monomethylation, AlphaScreen, 2 h; also: % is scaled to controls: 0 for no effect and ±100 for the full control effect; nearly all actives have a fitted effect of over 75% in size
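Chemiluminescent proximity detection of H3K9 monomethylation, read after 10 min bead incubation in the dark. Reaction: 20 nM G9a, 500 nM biotin-H3K9 peptide, 20 uM SAM cofactor, 2 h, room temperature, following 15 min enzyme-compound preincubation.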
JMJD2A Tudor inh – JMJD2A Tudor domain (human) inhibition. O75164. AlphaScreen JMJD2A-Tudor / H3K4me3 peptide binding. Potency, µM (titrated, usually from 114 µM), without a hit: at the top dose activity change, negative = inhibition, most hits filed as inhibitors. actives 4.4% (n = 390,000); also: % is scaled to controls: 0 for no effect and ±100 for the full control effect; nearly all actives have a fitted effect of over 50% in size
Target sequence (O75164 whole entry, looked up, the tested form may be a part): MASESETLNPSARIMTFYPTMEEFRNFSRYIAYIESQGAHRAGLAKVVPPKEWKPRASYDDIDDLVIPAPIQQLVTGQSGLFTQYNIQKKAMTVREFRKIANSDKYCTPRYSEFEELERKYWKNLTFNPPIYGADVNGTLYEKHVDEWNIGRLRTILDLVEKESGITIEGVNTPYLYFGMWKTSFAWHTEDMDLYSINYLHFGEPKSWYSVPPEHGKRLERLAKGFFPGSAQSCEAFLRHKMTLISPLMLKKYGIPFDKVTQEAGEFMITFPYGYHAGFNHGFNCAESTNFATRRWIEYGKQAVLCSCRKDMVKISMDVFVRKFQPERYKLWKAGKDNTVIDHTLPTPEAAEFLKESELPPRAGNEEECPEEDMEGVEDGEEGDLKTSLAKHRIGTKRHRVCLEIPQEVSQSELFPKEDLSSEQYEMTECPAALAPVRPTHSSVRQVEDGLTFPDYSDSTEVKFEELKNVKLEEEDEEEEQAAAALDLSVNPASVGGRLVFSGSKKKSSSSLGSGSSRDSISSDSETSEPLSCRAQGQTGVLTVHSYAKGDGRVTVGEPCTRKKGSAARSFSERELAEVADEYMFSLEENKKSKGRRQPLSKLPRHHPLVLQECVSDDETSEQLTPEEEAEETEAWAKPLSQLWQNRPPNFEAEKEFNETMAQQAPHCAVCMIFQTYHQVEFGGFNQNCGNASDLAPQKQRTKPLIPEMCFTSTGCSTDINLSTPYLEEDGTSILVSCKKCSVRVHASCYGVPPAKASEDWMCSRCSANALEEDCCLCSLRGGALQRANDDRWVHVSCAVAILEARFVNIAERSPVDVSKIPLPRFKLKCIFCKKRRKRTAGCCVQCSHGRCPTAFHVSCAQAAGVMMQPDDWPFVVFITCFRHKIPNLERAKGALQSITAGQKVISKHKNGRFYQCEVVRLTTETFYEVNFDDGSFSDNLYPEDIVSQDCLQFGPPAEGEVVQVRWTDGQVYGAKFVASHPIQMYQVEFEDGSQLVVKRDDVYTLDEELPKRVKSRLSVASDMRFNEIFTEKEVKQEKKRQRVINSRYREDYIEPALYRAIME
HP1b binding inh – inhibitors of HP1-beta chromodomain binding to methylated histone tails; P83916; AlphaScreen HP1-beta / biotin-H3K9me3 peptide binding; Potency, µM (series often up to 114 µM), for the others: at the top dose activity change, negative = inhibition, hits mostly inhibitors; actives 0.56% (n = 390,000); AID 540317; also: nearly all actives have a fitted effect of over 70% in size
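HP1-beta protein (50 nM final) preincubated 30 min at room temperature with biotinylated H3(1-18)K9me3 peptide (50 nM) in PBS pH 7.4, 0.01% Tween-20, then compound added for 30 min. AlphaScreen streptavidin donor/nickel chelate acceptor beads (10 ug/mL final), 30 min dark, luminescence read.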
GLS inhibitor – inhibitors of human glutaminase (GLS). O94925. GLS enzymatic activity, qHTS titration. Potency, µM (highest dose often 45.5 µM), for the others: top-dose activity change, negative = inhibition, most hits filed as inhibitors. actives 0.21% (n = 410,000). AID 624170; also: % is scaled to controls: 0 for no effect and ±100 for the full control effect
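Compounds were pin-transferred onto hKGA, after which L-glutamine (1 mM solution) and a detection mix of glutamate oxidase, HRP and Amplex Red were added. Initial and 30 min RT fluorescence reads were collected.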
* = called active by the depositor; ! = not confirmed by another sample; [ ] = remark or other dose. Calls follow the shape of the dose curve; as a rule, active = well fitted curve in the direction sought with a large enough effect; inconclusive = small, poorly fitted or top-dose-only effect, or another doubt; inactive = no such curve, though single readings can be large; an effect the other way counts as inactive or inconclusive. Potency is read from the fitted curve at half-maximal effect.

Screening O=[N+]([O-])c1c(NCCO)cc(N2CCCCCC2)c2nonc12 returned BAZ2B block -23%, G9a block 13%, JMJD2A Tudor inh -23%, HP1b binding inh 9% and GLS inhibitor -3%.
COc1ccc(C(=O)Nc2ccc(NC(=O)c3cc(OC)c(OC)c(OC)c3)cn2)cc1 was read as BAZ2B block inconclusive, G9a block 40µM*, JMJD2A Tudor inh -8%, HP1b binding inh 21% and GLS inhibitor -1%.
For CCN(CC)c1ccc(C2Nc3ccccc3-c3cc(C)nn32)cc1 (stereo not given) the results were BAZ2B block inconclusive, G9a block 22µM*, JMJD2A Tudor inh 50µM*, HP1b binding inh inconclusive and GLS inhibitor 10%.
Screening CSCC[C@H](NC(=O)[C@@H]1Cc2ccccc2CN1)C(=O)NC1CCCCC1 returned BAZ2B block -32%, G9a block 25µM*, JMJD2A Tudor inh -8%, HP1b binding inh 30% and GLS inhibitor 0%.
For O=S(=O)(Nc1ccc2c(c1)OCO2)c1ccc(Br)s1 the results were BAZ2B block -32%, G9a block inconclusive, JMJD2A Tudor inh inconclusive, HP1b binding inh 0% and GLS inhibitor 12%.
COc1ccc(CCNC(=O)C(=O)c2cn(CC(=O)N3CCOCC3)c3ccccc23)cc1OC was read as BAZ2B block inconclusive, G9a block -4%, JMJD2A Tudor inh -3%, HP1b binding inh 23% and GLS inhibitor -1%.
COc1cccc2cc(C(=O)NCCc3ccccc3)c(=O)oc12 was read as BAZ2B block -3%, G9a block 13%[0.501 µM], JMJD2A Tudor inh -12%, HP1b binding inh 16% and GLS inhibitor -1%.
O=C(Nc1ccccc1Br)C1CC(=O)N(c2ccc3c(c2)OCCO3)C1 (stereo not given) was read as BAZ2B block 6%, G9a block 79µM*, JMJD2A Tudor inh -16%, HP1b binding inh 10% and GLS inhibitor 13%.
O=c1c2ccccc2nc(-c2ccccc2)n1Cc1ccccc1 was read as BAZ2B block -3%, G9a block -10%[59 µM], JMJD2A Tudor inh 1%, HP1b binding inh 25% and GLS inhibitor 6%.
`Cc1cc(C)c(NC(=O)c2cc(CN3CCOCC3)on2)c(C)c1` gave BAZ2B block -5%, G9a block 14%[59 µM], JMJD2A Tudor inh -9%, HP1b binding inh 9% and GLS inhibitor 10%.
CNCCCC1Sc2ccccc2Oc2ccccc21 (stereo not given) was read as BAZ2B block inconclusive, G9a block 7.9µM*, JMJD2A Tudor inh 8.9µM*, HP1b binding inh -34% and GLS inhibitor -16%.
`Cc1nc2c(o1)CCc1ccccc1C2N1CCN(C)CC1` (stereo not given) gave BAZ2B block -36%, G9a block 6%[59 µM], JMJD2A Tudor inh 89µM*!, HP1b binding inh 7% and GLS inhibitor 0%.
CN(C)c1ncnc2ccc(-c3cccc(NS(C)(=O)=O)c3)cc12 was read as G9a block 15%[0.501 µM].
For COc1ccc(OC)c(C2C(C(C)=O)=C(O)C(=O)N2CCC(=O)O)c1 (stereo not given) the results were BAZ2B block 50µM*, G9a block inconclusive, JMJD2A Tudor inh inconclusive, HP1b binding inh -7% and GLS inhibitor 0%.
CN(C)c1ccc(/C=C/c2ccncc2)cc1 was read as BAZ2B block inconclusive, G9a block inconclusive, JMJD2A Tudor inh -29%, HP1b binding inh 32% and GLS inhibitor 1%.
Screening CCOC(=O)C1CCCN(C2CC(=O)N(c3cccc(C)c3)C2=O)C1 (stereo not given) returned BAZ2B block inconclusive, G9a block 28µM*, JMJD2A Tudor inh inconclusive, HP1b binding inh 40% and GLS inhibitor -11%.
Screening O=C(COC(=O)CNC(=O)c1ccccc1F)Nc1nnc(-c2ccccc2)o1 returned BAZ2B block -38%, G9a block 56µM*, JMJD2A Tudor inh -28%, HP1b binding inh 48% and GLS inhibitor -1%.
For O=c1c(-c2cc(F)cc(F)c2)nc2cnc(N3CCOCC3)nc2n1C[C@H]1CCCO1 the results were G9a block -4%[0.501 µM].
Cc1cc(C)cc(-n2c(C)cc(C(=S)N3CCOCC3)c2C)c1 was read as BAZ2B block 45µM*, G9a block 4.5µM*, JMJD2A Tudor inh 56µM*, HP1b binding inh inconclusive and GLS inhibitor 21%.
Screening O=[N+]([O-])c1cc(S(=O)(=O)C(F)(F)F)ccc1N1CCN(c2ccccc2)CC1 returned BAZ2B block 8.9µM*, G9a block 20µM*, JMJD2A Tudor inh inconclusive, HP1b binding inh inconclusive and GLS inhibitor -13%.
For CCN1CCN(CC(O)COc2ccc(C(C)=O)cc2)CC1 (stereo not given) the results were BAZ2B block 2%, G9a block 50µM*, JMJD2A Tudor inh -30%, HP1b binding inh 52% and GLS inhibitor -3%.
For Cc1cccc2sc(NNC(=O)C3COc4ccccc4O3)nc12 (stereo not given) the results were BAZ2B block -29%, G9a block 18µM*, JMJD2A Tudor inh -32%, HP1b binding inh 18% and GLS inhibitor 15%.
Screening COCCNc1nnc(SCC(=O)NC(=O)c2ccccc2OC)s1 returned BAZ2B block -3%, JMJD2A Tudor inh -24%, HP1b binding inh 12% and GLS inhibitor 6%.
Screening CSc1ccccc1CNc1nc(NCC2CC2)nc2ccsc12 returned GLS inhibitor 0%.
Screening O=c1[nH]c(CSc2nnc(COc3ccccc3)n2-c2ccccc2)nc2ccccc12 returned BAZ2B block 3%, G9a block 4.5µM*, JMJD2A Tudor inh inconclusive, HP1b binding inh -18% and GLS inhibitor -3%.
For Cc1ccc(S(=O)(=O)N/N=C\c2ccc3c(c2)OCO3)cc1 the results were BAZ2B block -6%[57.1 µM], G9a block 10%, JMJD2A Tudor inh -13%, HP1b binding inh 28% and GLS inhibitor 0%.
CC[n+]1ccccc1/C=C/Nc1ccccc1 was read as BAZ2B block -6%, G9a block 45µM*, JMJD2A Tudor inh -12%, HP1b binding inh 38% and GLS inhibitor 10%.
For Cc1occc(=O)c1OCc1ccccc1 the results were BAZ2B block inconclusive, G9a block 14%, JMJD2A Tudor inh -6%, HP1b binding inh 25% and GLS inhibitor 3%.
O=C(COC(=O)Cc1c(F)cccc1Cl)NCc1ccc2c(c1)OCO2 was read as JMJD2A Tudor inh -9%, HP1b binding inh 12% and GLS inhibitor 4%.
For COc1ccc([C@@H]2C[C@H]3[C@@H](CN2S(=O)(=O)c2ccccc2)C(=O)C[C@@H](c2cccc4ccccc24)N3S(=O)(=O)c2ccc(C)cc2)cc1 the results were GLS inhibitor 1%.
S=C(NCc1cccs1)Nc1ccccc1 was read as BAZ2B block -21%, G9a block 10%, JMJD2A Tudor inh 3%, HP1b binding inh 23% and GLS inhibitor 2%.
Screening COc1ccc([N+](=O)[O-])cc1NS(=O)(=O)c1cccc(C(=O)O)c1 returned BAZ2B block -16%, G9a block -49%, JMJD2A Tudor inh 32µM*, HP1b binding inh 21% and GLS inhibitor 5%.
